This passage reports cell viability results from the supplement of paper PMC12669797.

Where a name gives a salt, the structure may show the parent alone.

The subject of the first experiment is ES2. In words: cell viability relative to DMSO control (MTS) (fraction of DMSO control); higher = more viable cells / less growth inhibition. To be noted: 10 µM; 48 h. An outline of the steps: (§1)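 TOV-21G and ES2 clear cell carcinoma cells were seeded at 5000 cells per well in 96-well plates and grown for 24 h. Cells then received a 367-compound […] library at 10 µM final concentration, with DMSO in control wells. After 48 h, viability was read by MTS assay (CellTiter 96 AQueous One Solution) following the maker's protocol. Cell viability is expressed as a fraction of the DMSO control.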
In the case of `NNCCc1ccccc1` [Phenelzine], the cell viability was found to be 1.13.
Still for that read-out and setting: the figure for `CCN(CC)CC(=O)Nc1c(C)cccc1C` [Lidocaine] is 1.1; for `CC(C)CC(NC(=O)CNC(=O)OCc1ccccc1)C(=O)NC(Cc1ccccc1)C(=O)CCl` (stereo not drawn) it is 0.398; for `C=CCc1cccc(/C=N/NC(=O)CN2CCN(Cc3ccccc3)CC2)c1O` it is 0.787.

A further experiment deals with TOV-21G. Described as above. To be noted: 10 µM; 48 h. An outline of the steps:
as §1
Compound `CCC(=C/[C@H](C)C/C=C/C(C)=C/[C@@H](C)C(=O)[C@@H](C)[C@H](O)[C@@H](C)C/C(C)=C/C(=O)O)/C=C/[C@@H]1OC(=O)C=C[C@@H]1C` [Leptomycin B*] had a cell viability of 0.39.
The same measure, in the same setting: to `c1cc(CN2CCCNCCNCCCNCC2)ccc1CN1CCCNCCNCCCNCC1` [AMD3100 octahydrochloride] belongs 1.38.
The compound `CO[C@@]12[C@H](COC(N)=O)C3=C(C(=O)C(C)=C(N)C3=O)N1C[C@@H]1N[C@@H]12` [Mitomycin C] showed a cell viability of 0.213.
With `COc1cc(O)c(CC=C(C)C)c(O)c1C(=O)/C=C/c1ccc(O)cc1` [Xanthohumol], the cell viability stood at 1.01.
With `COc1cccc2c1C(=O)c1c(O)c3c(c(O)c1C2=O)C[C@@](O)(C(=O)CO)C[C@@H]3O[C@H]1C[C@H](N)[C@H](O)[C@H](C)O1` [Doxorubicin, HCl], the cell viability stood at 0.403.
`O=Cc1ccc(N2CCOCC2)cc1O`: the cell viability was 0.993.
As for `C[C@@H]1C[C@H]2O[C@@H]2/C=C\C=C\C(=O)Cc2c(Cl)c(O)cc(O)c2C(=O)O1` [Radicicol], the cell viability was found to be 0.37.
For `Nc1ncn([C@H]2C[C@H](O)[C@@H](CO)O2)c(=O)n1` [Decitabine], the cell viability was 1.11.
Turning to `COc1ccc([C@@H]2Sc3ccccc3N(CCN(C)C)C(=O)[C@@H]2OC(C)=O)cc1` [Diltiazem], the cell viability was found to be 1.04.
